Compound activity from PubChem BioAssay.
The list is not random: actives were taken first. Their share in the collection is about 19%.
HT1080 IDH1KD tx: toxicity to HT-1080 IDH1 knockdown cells (counter line); HT-1080 IDH1 knockdown viability, ATP luminescence, 48 h; Potency, µM (doses to about 46.1 µM), without a hit: top-dose activity, negative = toxicity, usual class: cytotoxic; 360,000 tested, 2% active;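 further: 0% = DMSO wells and -100% = cell-free medium wells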
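Cytotoxicity counter-line: IDH1KD HT-1080, 48 h, CellTiter-Glo. Curves classed by r2, magnitude and activity.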
DT40 TDP1 CPT: growth inhibition of DT40 Tdp1-/-;hTDP1 cells with camptothecin (screen for TDP1 inhibitors). chicken DT40 Tdp1-/-;hTDP1 cells + 20 nM CPT, ATP luminescence, 48 h. Potency, µM (doses to about 46.2 µM), for the others: at the top dose activity change, negative = growth inhibition, usual class: inhibitors. 420,000 tested, 12% active; further: nearly all actives have a fitted effect of over 55% in size
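Cell growth measured by CellTiter-Glo luminescence after a minimum 48 h, 37 C compound exposure with 20 nM CPT in Tdp1-knockout DT40 cells stably expressing hTDP1, seeded 400/well; qHTS titration format.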
HT1080NT lethal: kills 2HG-producing HT-1080-NT fibrosarcoma cells | HT-1080-NT fibrosarcoma viability, CellTiter-Glo ATP luminescence, 48 h | Potency, µM (doses to about 46.1 µM), for inactives: top-dose activity, negative = less viability, hits mostly cytotoxic | 360,000 tested, 1.6% active | AID 686970;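 further: NT is the 2HG producing partner of a matched IDH1 knockdown line; 0% = DMSO-treated cells and -100% = media-only wells without cells; nearly all actives have a fitted effect of over 55% in size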
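Viability by CellTiter-Glo luminescence after 48 h compound exposure at 37C of HT-1080-NT cells (750/well, RPMI, 5% FBS). % activity scaled between DMSO wells and medium-only wells, then curve-fitted and categorized by curve class.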
TDP1 cell noCPT: qHTS for Inhibitors of human tyrosyl-DNA phosphodiesterase 1 (TDP1): qHTS in cells in absence of CPT; 420,000 tested, 15% active; DT40 Tdp1-/- hTDP1 cells, no CPT, ATP luminescence, 48 h; Potency, µM (series often up to 46.2 µM), without a hit: top-dose activity change, negative = growth inhibition, hits mostly inhibitors; AID 686978, 2013; further: nearly all actives have a fitted effect of over 55% in size
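No-CPT arm: Tdp1-/-;hTDP1 DT40 cells (400/well) plus compounds, incubated ≥48 hr at 37 °C. Readout CellTiter-Glo luminescence.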
KB-V1 MDR tox: kills drug-selected multidrug resistant KB-V1 cells. Potency, µM (highest dose often 46.1 µM), actives largely listed as cytotoxic. KB-V1 MDR cells viability, CellTiter-Glo, 72 h. 400,000 tested, 3.4% active. AID 1347076; further: nearly all actives have a fitted effect of over 60% in size
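KB-V1 MDR subline cells in DMEM (phenol-red free, 10% FBS) exposed to compounds in qHTS concentration series for 72 h at 37 degrees C. Viability read by CellTiter-Glo luminescence; concentration-effect curves fitted after normalization and correction.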
KB-3-1 cytotox: KB-3-1 parental cell cytotoxicity; KB-3-1 viability, CellTiter-Glo ATP luminescence, 72 h; Potency, µM (series often up to 46.1 µM), most hits filed as cytotoxic; 400,000 tested, 1.4% active; AID 1347075; further: nearly all actives have a fitted effect of over 60% in size
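72 h, 37 °C compound treatment of KB-3-1 parental cells; CellTiter-Glo added, 10 min, luminescence read. Data corrected against DMSO-only plates and normalized before curve fitting.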
* hit, by the source's call; i = inactive; ? = inconclusive; . = no result shown; [ ] = another dose, or the depositor's remark. The call rests on the fitted dose curve; in most records, active means well fitted curve in the direction sought with a large enough effect; inconclusive means small, poorly fitted or top-dose-only effect, or another doubt; inactive means no such curve, though single readings can be large; an effect the other way counts as inactive or inconclusive. Unless noted, on the % scale 0 is the no-effect control and ±100 the full control effect; potency means the concentration at half of the fitted maximal effect.

SMILES	HT1080 IDH1KD tx	DT40 TDP1 CPT	HT1080NT lethal	TDP1 cell noCPT	KB-V1 MDR tox	KB-3-1 cytotox
CCOc1ccccc1C(=O)NC(C(=O)N(C)Cc1ccc2c(c1)OCO2)C(C)C (configuration not stated)	6.3%	18.4µM*	6.7%	?	?	i
COc1ccc(C(=O)c2cnc3ccc(C)cc3c2S(=O)(=O)c2ccccc2)cc1	.	16.4µM*	.	18.4µM*	?	i
O=C(CN1CCN(c2ccccn2)CC1)Nc1cc(C(F)(F)F)ccc1Cl	3.4%[9.24 µM]	?	-11.7%	18.4µM*	?	i
COCCCNC(=O)Cn1nc(N2CCN(c3ccccc3)CC2)ccc1=O	.	1.1%	.	-1.1%	i	i
CCCCCCCCNCCS(=O)(=O)NCc1ccccc1	-19.8%	?	-2.7%	16.4µM*	i	?
Cc1ccc(-c2noc(CSc3nnc(CCc4ccccc4)n3-c3ccccc3)n2)cc1	?	16.4µM*	?	16.4µM*	?	i
COc1cccc(-n2c(SCC(N)=O)nc3c(oc4ccccc43)c2=O)c1	.	?	.	-27.4%	i	i
CCc1cccc(N=c2c([N+](=O)[O-])nn(-c3ccc(Cl)cc3)n2O)c1	?	20.6µM*	-19.6%	?	?	i
CN1CCC(N(C)C(=O)c2cccc(S(=O)(=O)N3CCOCC3)c2)CC1	8.7%	0.0%	6.3%	-12.5%	i	i
O=C(CC12CC3CC(CC(C3)C1)C2)NCC(=O)OCc1cc(=O)oc2ccc3ccccc3c12	-9.3%	?	-10.8%	18.4µM*	i	i
Cc1nn(C(=O)COc2ccccc2Br)c(C)c1Sc1ccccc1	.	-6.7%	.	-17.9%	i	i
Cc1ccc(OCCCCn2c(-c3ccc(Cl)cc3)nc3ccccc3c2=O)cc1	.	-19.2%	.	-9.7%	i	i
COc1ccc(S(=O)(=O)N(Cc2nc(-c3ccccc3)no2)C2CCCCC2)cc1	.	16.4µM*	.	9.2µM*	.	.
CC(=O)Nc1ccc(NC(=O)CCNC(=O)c2ccccc2Cl)cc1	6.3%	2.9%	6.4%	3.0%	i	i
CC(C)C(=O)Nc1ncc(Cc2ccc(Cl)cc2)s1	?	?	-13.0%	?	?	i
COc1ccc(S(=O)(=O)N2CCCCCC2)cc1C(=O)N(C)CCOc1ccccc1	-0.3%	?	-1.1%	18.4µM*	?	i
CC1C(=O)N(Cc2cn(Cc3ccco3)nn2)CCS(=O)(=O)N1Cc1ccc(-c2ccc(Cl)c(Cl)c2)cc1 (configuration not stated)	?	14.6µM*	?	8.2µM*	?	?
COc1ccc(NC2CCCN(C(=O)Cn3ccc(C)n3)C2)cc1OC (configuration not stated)	-0.1%	8.5%	0.0%	-0.2%	.	.
CCN(CC)CCCNC(=O)C1CCN(S(C)(=O)=O)CC1	.	1.7%	.	-17.3%	.	.
Cc1ccc(C(=O)CNc2ccccc2C)cc1	15.4%	1.1%	12.8%	-9.2%	i	i
CCOC(=O)N1CCN(C(=O)c2ccc3c(=O)n(CCC4=CCCCC4)c(=O)[nH]c3c2)CC1	-3.8%	16.4µM*	-0.9%	18.4µM*	i	i
COc1ccc(C(=O)c2ccc(Br)cc2)cc1	3.7%	-3.9%	13.0%	-17.0%	i	?
COc1ccc(C(CC(=O)Nc2cc(C)ccn2)N2Cc3ccccc3C2=O)cc1 (configuration not stated)	-2.3%	?	-10.9%	13µM*	?	i
Cc1cc(C)c(C)c(S(=O)(=O)NC(C(=O)O)C(C)C)c1C (configuration not stated)	-2.4%	4.8%	5.7%	-4.0%	i	i
CCOc1ccc(-c2ccc(NS(=O)(=O)c3ccc([N+](=O)[O-])cc3)cc2)nn1	-1.2%	?	-17.4%	0.5%	i	i
SMILES	HT1080 IDH1KD tx	DT40 TDP1 CPT	HT1080NT lethal	TDP1 cell noCPT	KB-V1 MDR tox	KB-3-1 cytotox
CCCNC(=O)c1ccc(-n2c(-c3ccccc3)cc3c2CCCCC3)cc1	.	18.4µM*	.	20.6µM*	.	.
CC1=C(C(=O)N(C)C)CC(CC(=O)NCc2cccs2)C(=O)N1Cc1ccc(F)cc1 (configuration not stated)	15.3%	0.5%	12.3%	?	i	i
COc1ccc(-c2n[nH]c3c2C(c2ccc(O)cc2)N(c2ccc(Br)cc2)C3=O)cc1 (configuration not stated)	.	18.4µM*	.	?	.	.
COc1ccc(C2CC(=O)N(Cc3ccc(C)cc3)c3c2c(C)nn3-c2nc(C)cc(C)n2)c(OC)c1 (configuration not stated)	.	?	.	-52.9%	i	i
Cc1cccc(NC(=S)NCCc2c[nH]c3ccccc23)c1	-19.7%	?	-15.1%	?	?	i
COc1ccc(N2CCN(C(=O)C3CCCN(c4ncnc5c4nc4n5CCCCC4)C3)CC2)cc1 (configuration not stated)	-8.9%	20.6µM*	-17.6%	16.4µM*	?	i
Cc1c(N2C(=O)/C(=C\c3ccccc3O)SC2=S)c(=O)n(-c2ccccc2)n1C	4.1%	7.31µM*	-5.9%	?	i	i
COc1ccccc1CN1CCCC(CNC(=O)c2cccc3ccccc23)C1 (configuration not stated)	-7.7%	-20.1%	-20.9%	?	i	i
COc1cccc(-n2ccnc2SCC(=O)N2CCCc3ccccc32)c1	-9.8%	?	4.7%	?	?	i
COc1cccc(CNC(=O)CCc2c(C)nc3c(c(C)nn3-c3ccc(C)c(C)c3)c2C)c1	.	20.6µM*	.	20.6µM*	?	i
CCOCCn1c(=O)c2c(nc3n2CCN3c2ccc(C)c(C)c2)n(C)c1=O	.	3.9%	.	-4.7%	i	i
CSc1ccc(CNC(=O)C2(C)CCCN(C(C)=O)C2)cc1 (configuration not stated)	22.8%	-13.6%	23.9%	0.2%	i	i
COc1ccccc1N1CCN(CC(=O)Nc2ccc(S(=O)(=O)N3CCCCCC3)cc2)CC1	-21.0%	?	-20.8%	?	i	?
CN(N=Nc1nc[nH]c1C(N)=O)C1CCCCC1	?	?	-19.6%	-22.2%	?	i
N#CN=c1snc(-c2ccccc2Cl)n1-c1ccc(F)cc1	.	?	.	?	i	i
CCCn1c(N2CCN(CC(=O)c3c(C)n(C)c4ccccc34)CC2)nc2c1c(=O)[nH]c(=O)n2C	-20.1%	?	-22.8%	18.4µM*	?	?
CC(=O)c1cc2c(cc1NC(=O)c1c(C)nn(-c3ccc(C)cc3)c1-n1cccc1)OCO2	.	-2.1%	.	-1.8%	.	.
